In the library only some 19% were active in any assay of this set; here they are far more common.
HT1080 IDH1KD tx: qHTS for induction of synthetic lethality in tumor cells producing 2HG: qHTS for the HT-1080-IDH1KD cell line. Potency, µM (doses to about 46.1 µM), most hits filed as cytotoxic. 2% of 360,000 active. HT-1080 IDH1 knockdown viability, ATP luminescence, 48 h
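Viability of IDH1-knockdown HT-1080 fibrosarcoma cells was assessed by CellTiter-Glo after 48 h at 37 °C with titrated compound; concentration-effect curves were classified by fit quality and response size.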
HT1080NT lethal: qHTS for induction of synthetic lethality in tumor cells producing 2HG: qHTS for the HT-1080-NT fibrosarcoma cell line. 1.6% of 360,000 active. HT-1080-NT fibrosarcoma viability, CellTiter-Glo ATP luminescence, 48 h. Potency, µM (doses to about 46.1 µM), hits mostly cytotoxic;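 further: NT is the 2HG producing partner of a matched IDH1 knockdown line; nearly all actives have a fitted effect of over 55% in size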
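A 48-hour cytotoxicity screen used HT-1080-NT cells plated 2 hours before compound delivery. ATP-based CellTiter-Glo luminescence measured viability, normalized to DMSO and no-cell controls.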
DT40 TDP1 no CPT: qHTS for Inhibitors of human tyrosyl-DNA phosphodiesterase 1 (TDP1): qHTS in cells in absence of CPT. DT40 Tdp1-/- hTDP1 cells, no CPT, ATP luminescence, 48 h. Potency, µM (titrated, usually from 46.2 µM), hits mostly inhibitors. 15% of 420,000 active. AID 686978, 2013; further: nearly all actives have a fitted effect of over 55% in size
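Seeded 400 DT40-hTDP1 cells/well (vehicle DMSO, no 20 nM CPT); pinned compounds; ≥48 hr at 37 °C; CellTiter-Glo luminescence as viability measure.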
TDP1 cell CPT: qHTS for Inhibitors of human tyrosyl-DNA phosphodiesterase 1 (TDP1): qHTS in cells in presence of CPT; chicken DT40 Tdp1-/-;hTDP1 cells + 20 nM CPT, ATP luminescence, 48 h; Potency, µM (doses to about 46.2 µM), actives largely listed as inhibitors; 12% of 420,000 active; AID 686979, 2013; further: nearly all actives have a fitted effect of over 55% in size
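Cell growth measured by CellTiter-Glo luminescence after a minimum 48 h, 37 C compound exposure with 20 nM CPT in Tdp1-knockout DT40 cells stably expressing hTDP1, seeded 400/well; qHTS titration format.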
IL1B secr inh: qHTS for Inhibitors of Inflammasome Signaling: IL-1-beta AlphaLISA Primary Screen | AID 743279, 2014 | THP-1 LPS/ATP IL-1B secretion, AlphaLISA, 16 h; hits give low values | 4.7% of 360,000 active | activity change, % at 57.5 µM; in the data active means activity change below about -50%; inconclusive means mostly about -30% to -49%
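THP-1 cells pretreated 1 hr with compounds (up to 57.5 uM final), then stimulated with LPS (250 ng/mL final) plus ATP (1.25 mM final); secreted IL-1B measured by AlphaLISA after 16 hr, decreased signal indicating inhibition.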
Large screens that a line does not name were inactive. Unless noted, the call rests on the fitted dose curve; in most records, active means well fitted curve in the direction sought with a large enough effect; inconclusive means small, poorly fitted or top-dose-only effect, or another doubt; inactive means no such curve, though single readings can be large; an effect the other way counts as inactive or inconclusive.

O=C(CNC(c1ccccc1)c1ccccc1)Nc1cc([N+](=O)[O-])ccc1Cl	DT40 TDP1 no CPT 16µM, TDP1 cell CPT 21µM
CCOC(=O)C1=C(C)N=c2s/c(=C\c3ccncc3)c(=O)n2C1c1ccc2c(c1)OCO2 (stereo not given)	HT1080NT lethal inconclusive, DT40 TDP1 no CPT inconclusive, TDP1 cell CPT inconclusive, IL1B secr inh -67
CC(NC(=O)COC(=O)CN1C(=O)c2ccccc2C1=O)c1ccccc1 (stereo not given)	none
CCOC(=O)c1sc(N2C(=O)C(O)=C(C(=O)c3ccc(C)o3)C2c2ccc(OC)c(OC)c2)nc1C (stereo not given)	DT40 TDP1 no CPT inconclusive, TDP1 cell CPT 23.1µM
CCN(CC)CCOC(=O)c1c(C)oc2ccc(OC)cc12	HT1080 IDH1KD tx inconclusive, IL1B secr inh -86
Cc1ccc(C2(C)NC(=O)N(CC(=O)NC(=O)NC(C)C)C2=O)cc1 (stereo not given)	none
CN1CCN(c2ncc3nc(-c4cccs4)c(=O)n(CCC#N)c3n2)CC1	DT40 TDP1 no CPT inconclusive (no result: HT1080 IDH1KD tx, HT1080NT lethal, IL1B secr inh)
NC(=O)Cc1nc(-c2ccc([N+](=O)[O-])cc2)cs1	DT40 TDP1 no CPT inconclusive, TDP1 cell CPT 10.3µM
CC(CCN1C(Nc2ccccc2)=NC[C@@H]1C)c1ccccc1 (stereo not given in full)	DT40 TDP1 no CPT 12µM, TDP1 cell CPT 23µM
C[C@H](CO)N1C[C@H](C)[C@@H](CN(C)C(=O)Nc2ccc(C(F)(F)F)cc2)Oc2c(cccc2N(C)C)C1=O	DT40 TDP1 no CPT 23µM, TDP1 cell CPT inconclusive
C[C@H](CO)N1C[C@H](C)[C@@H](CN(C)C(=O)Nc2ccc(C(F)(F)F)cc2)Oc2c(NC(=O)Nc3ccccc3)cccc2C1=O	HT1080NT lethal inconclusive, DT40 TDP1 no CPT inconclusive, TDP1 cell CPT inconclusive, IL1B secr inh -58
O=C(O)C(c1ccccc1)C1(O)CC2CCC1C2 (stereo not given)	none
COc1ccc(-n2cnc(=S)[nH]c2=S)cc1	HT1080NT lethal inconclusive, DT40 TDP1 no CPT 0.33µM, TDP1 cell CPT 0.58µM, IL1B secr inh inconclusive
O=C(c1ccncc1)N1CCC2(CCN(Cc3ccncc3)CC2)CC1	none (no result: HT1080 IDH1KD tx, HT1080NT lethal, IL1B secr inh)
O=C(Cc1cccc2ccccc12)N/N=C/c1ccc2cccc(O)c2n1	HT1080 IDH1KD tx 23µM, HT1080NT lethal inconclusive, DT40 TDP1 no CPT 15µM, TDP1 cell CPT inconclusive
COc1ccc2c(c1)CC=C1C2CCC2(C)C(=O)C(=NO)CC12 (stereo not given)	DT40 TDP1 no CPT inconclusive, TDP1 cell CPT inconclusive, IL1B secr inh -88
COc1cc(OC)cc(Oc2ccc(S(=O)(=O)N3CCCCC3)cc2[N+](=O)[O-])c1	DT40 TDP1 no CPT inconclusive, TDP1 cell CPT inconclusive, IL1B secr inh -99
Cc1[nH]n(C(N)=S)c(=O)c1N=Nc1cccc(C(F)(F)F)c1	DT40 TDP1 no CPT inconclusive, TDP1 cell CPT inconclusive
CCOC(=O)C1CCN(C(=O)c2ccc(CNS(=O)(=O)c3ccc(C)cc3)cc2)CC1	DT40 TDP1 no CPT inconclusive
CC1=C(C(=O)Nc2ccc(C)cc2C)C(CC(C)C)n2nc(SCc3ccccc3C)nc2N1 (stereo not given)	DT40 TDP1 no CPT 12µM, TDP1 cell CPT 10µM (no result: HT1080 IDH1KD tx, HT1080NT lethal, IL1B secr inh)
Cc1cccc(-c2nc3cc(NC(=O)COc4ccccc4F)ccc3o2)c1	none (no result: HT1080 IDH1KD tx, HT1080NT lethal, IL1B secr inh)
O=C(Nc1ccccc1SC(=O)c1ccccc1)c1ccccc1	DT40 TDP1 no CPT 4.61µM, TDP1 cell CPT 3.26µM
COc1cc(NC(=O)c2cccc(Cl)c2Cl)ccc1NC(=O)c1cc2ccccc2o1	DT40 TDP1 no CPT 2.6µM, TDP1 cell CPT 5.2µM (no result: HT1080 IDH1KD tx, HT1080NT lethal, IL1B secr inh)
Cc1ccc(C(=O)Nc2cccc(NC(=O)CN3CCCCC3)c2)cc1	DT40 TDP1 no CPT inconclusive, TDP1 cell CPT inconclusive
CC(=O)c1c(C)n(-c2ccccc2)c2ccc(O)cc12	DT40 TDP1 no CPT inconclusive
Cc1cccnc1C(NC(=O)C1CCN(Cc2ccc3ccccc3n2)CC1)c1ccc(Cl)cc1 (stereo not given)	HT1080 IDH1KD tx inconclusive, HT1080NT lethal inconclusive, DT40 TDP1 no CPT 16.4µM, TDP1 cell CPT inconclusive, IL1B secr inh inconclusive
Cc1ccc(C)c(CSc2nnc(C)c(=O)n2N)c1	none
COc1ccc(NC(=O)N(C)C[C@H]2Oc3c(NC(=O)c4ccncc4)cccc3C(=O)N([C@H](C)CO)C[C@@H]2C)cc1	TDP1 cell CPT 0.023µM
CC(C)OC(=O)c1cc2c(ccn2C)n1CC(=O)N1CCC(Cc2ccccc2)CC1	HT1080 IDH1KD tx inconclusive, DT40 TDP1 no CPT 21µM, TDP1 cell CPT inconclusive
O=C(Cn1ncc2c3ccccc3n(Cc3ccccc3)c2c1=O)NCc1ccccc1	DT40 TDP1 no CPT inconclusive (no result: HT1080 IDH1KD tx, HT1080NT lethal, IL1B secr inh)
C[C@@H](c1ccccc1)N1C[C@H](COCc2ccccc2)Oc2cc(N3CC[C@@H](O)C3)ccc2S1(=O)=O	HT1080NT lethal inconclusive, DT40 TDP1 no CPT inconclusive, TDP1 cell CPT inconclusive
C[C@@H](C(=O)NCc1ccc(S(C)(=O)=O)cc1)[C@H]1C[C@]1(C)[C@H](NC(=O)OCc1ccccc1)c1ccccc1	DT40 TDP1 no CPT inconclusive, TDP1 cell CPT inconclusive
COc1ccccc1-n1c(SCC(=O)N2CCOCC2)nc2ccccc2c1=O	none
COC(=O)C1=CN(c2ccc(F)cc2)C(N)=C(C#N)C1c1cccc(F)c1 (stereo not given)	HT1080 IDH1KD tx 23µM, HT1080NT lethal inconclusive, DT40 TDP1 no CPT 12µM, TDP1 cell CPT 7.3µM
O=C(O)c1ccc(NNC(=S)Nc2cc(C(F)(F)F)ccc2Cl)cc1	DT40 TDP1 no CPT inconclusive, TDP1 cell CPT inconclusive
CC(=O)Oc1oc(-c2ccccc2)nc1/C=N/c1ccccn1	DT40 TDP1 no CPT 21µM, TDP1 cell CPT 16µM, IL1B secr inh -101
COc1ccc(S(=O)(=O)N2CCC(c3cc(-c4cccc5ccccc45)n[nH]3)CC2)cc1	DT40 TDP1 no CPT inconclusive, TDP1 cell CPT inconclusive
O=C(C1CCN(S(=O)(=O)c2ccccc2)CC1)N1CCN(c2ccccc2)CC1	HT1080NT lethal inconclusive, DT40 TDP1 no CPT 21µM, TDP1 cell CPT inconclusive
Cc1noc(C)c1-c1cncnc1N1CCN(C)CC1	none (no result: HT1080 IDH1KD tx, HT1080NT lethal, IL1B secr inh)
Cn1nnnc1Sc1ccc([N+](=O)[O-])cc1Cl	none
COc1cc(OC)c2c(-c3ccccc3)cc(=O)oc2c1C(CCN1CCCC(C)C1)c1ccc2c(c1)OCO2 (stereo not given)	HT1080NT lethal inconclusive, DT40 TDP1 no CPT 23.1µM, TDP1 cell CPT inconclusive
